This is a sample that favours compounds with a hit; in the whole collection about 2.1% have one here.
ClpP mod: qHTS Assay for Activators of ClpP; Potency, µM (doses to about 57.5 µM), inactives show at the highest dose activity change, negative = active; AID 651965, 2013; ATP-dependent Clp protease proteolytic subunit (Bacillus subtilis (strain 168)), P80244; purified B. subtilis ClpP, FRET peptide cleavage, 20 min; hit rate 1.9% among 340,000; active = well fitted falling curve with a large enough effect; inconclusive = small, poorly fitted or top-dose-only effect; inactive = no such curve, though single readings can be large or run the other way; also: potency is read from the fitted curve at half-maximal effect; the source files actives as falling curves though it sought activators and does not explain the sign; nearly all actives have a fitted effect of over 65% in size
Target sequence (P80244 whole entry, looked up): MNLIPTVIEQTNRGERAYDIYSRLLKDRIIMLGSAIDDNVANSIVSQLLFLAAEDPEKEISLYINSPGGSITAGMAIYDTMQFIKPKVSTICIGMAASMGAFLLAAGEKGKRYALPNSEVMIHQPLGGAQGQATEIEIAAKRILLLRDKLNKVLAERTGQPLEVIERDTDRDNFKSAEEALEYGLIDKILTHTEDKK
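FRET quenching reversal measured ClpP activation: 10 microg/mL B. subtilis ClpP at pH 8 with the FRET-FV decapeptide, read at 430 nm after 320 nm excitation. The 20-min minus 0-min signal was scaled between DMSO/no-enzyme wells and ADEP (5.8 microM final).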
uPA generation: qHTS for Inhibitors of Cell Surface uPA Generation; cell surface uPA generation assay, qHTS; Potency, µM (titrated, usually from 38.3 µM), without a hit: at the highest dose activity change, negative = inhibition, hits mostly inhibitors; hit rate 0.31% among 330,000; AID 540303, 2011; active = well fitted inhibition curve with a large enough effect; inconclusive = small, poorly fitted or top-dose-only effect; inactive = no such curve, though single readings can be large or run the other way; tested in mouse RAW 264.7 cells; also: potency is read from the fitted curve at half-maximal effect; % is scaled to controls: 0 for no effect and ±100 for the full control effect; nearly all actives have a fitted effect of over 55% in size
Giardia kill: Small Molecules that selectively kill Giardia lamblia: qHTS; Giardia lamblia trophozoite viability; activity change, % at 7.66 µM, hits read low; hit rate 0.15% among 340,000; in the data active = activity change below about -80%; inconclusive = between about -30% and that limit;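 also: parasites exposed to compound for two days anaerobically before the ATP read; % is scaled to controls: 0 for no effect and ±100 for the full control effect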
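Luminescence from cellular ATP indicates surviving trophozoites (100 cells/well) following 48 hrs anaerobic compound treatment at 37 deg C; signal develops 15-30 min at room temperature.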
Mito fusion act: qHTS Assay for Small Molecule Inhibitors of Mitochondrial Division or Activators of Mitochondrial Fusion. S. cerevisiae fusion-defective mutant growth rescue, CellTiterGlo 48 h. Potency, µM (titrated, usually from 46.1 µM), for inactives: at the highest dose growth rescue (activation), most hits filed as activators. hit rate 0.23% among 320,000. AID 485298, 2010; also: potency is read from the fitted curve at half-maximal effect; % of control where 0% means no effect; nearly all actives have a fitted effect of over 45% in size
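Compounds are tested for their ability to restore growth of mitochondrial fusion-defective yeast strains at non-permissive 37C in YPEG medium over 48 hours. Viability is quantified by luciferase luminescence.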
p53 reactivator: qHTS assay for re-activators of p53 using a Luc reporter; H1299 p53-A138V BP100-luciferase reporter, luminescence, 24 h; hit rate 0.063% among 320,000; Potency, µM (doses to about 92.2 µM), without a hit: at the top dose activity change, positive = activation, usual class: activators; also: potency is read from the fitted curve at half-maximal effect; % of control where 0% means no effect; nearly all actives have a fitted effect of over 45% in size
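p53-null H1299 cells stably carrying temperature-sensitive p53-A138V and a BP100-luciferase reporter were pinned with compounds (4-point, 1:5 series) and held 24 hrs at 37 deg C. Luminescence was read 10 min after detection reagent.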
B2AR arrestin: qHTS assay of beta-arrestin-biased ligands of beta2-adrenergic receptor; Beta-2 adrenergic receptor (Homo sapiens), P07550; beta-arrestin recruitment to beta2AR, cell-based reporter; Potency, µM (top dose mostly 46.1 µM), inactives show at the top dose activation, usual class: activators; hit rate 0.02% among 330,000;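 also: potency is read from the fitted curve at half-maximal effect; 0% = DMSO controls and full agonism = EC100 isoproterenol or metaproterenol; nearly all actives have a fitted effect of over 65% in size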
Target sequence (P07550 whole entry, looked up): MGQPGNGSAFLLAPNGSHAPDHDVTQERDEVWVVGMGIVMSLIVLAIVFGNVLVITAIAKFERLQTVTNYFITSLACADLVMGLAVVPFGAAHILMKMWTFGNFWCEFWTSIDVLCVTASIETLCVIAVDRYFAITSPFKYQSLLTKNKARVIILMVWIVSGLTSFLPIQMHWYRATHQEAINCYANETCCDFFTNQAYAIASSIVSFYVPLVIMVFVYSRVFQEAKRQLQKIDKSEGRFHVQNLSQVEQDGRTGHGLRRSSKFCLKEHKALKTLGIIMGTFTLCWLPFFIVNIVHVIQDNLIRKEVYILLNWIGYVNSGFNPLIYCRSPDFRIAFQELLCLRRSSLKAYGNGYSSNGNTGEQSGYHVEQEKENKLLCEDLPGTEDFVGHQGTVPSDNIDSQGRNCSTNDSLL
The depositor's hits bear a star; ? = inconclusive; . = not tested or not shown; ! = not confirmed by another sample. Unless noted, calls follow the shape of the dose curve; as a rule, active = well fitted curve in the direction sought with a large enough effect; inconclusive = small, poorly fitted or top-dose-only effect, or another doubt; inactive = no such curve, though single readings can be large; an effect the other way counts as inactive or inconclusive.

SMILES	ClpP mod	uPA generation	Giardia kill	Mito fusion act	p53 reactivator	B2AR arrestin
CC(C)(C)c1ccc(CSc2nnc(-c3ccccc3NC(=O)c3ccccc3)o2)cc1	28µM*	1%	24	-1%	0%	-1%
O=C(O)CCc1ccc(-c2ccccc2)n1-c1cccc(Br)c1	-6%	.	.	.	.	.
COc1cc2c(c3ccccc13)CCCC2=O	28µM*	2%	-7	.	.	.
OC(c1ccccc1)c1nc2ccccc2[nH]1 (configuration not stated)	16µM*	5%	4	0%	.	0%
CCC(=O)NC(=S)Nc1ccc(NC(=O)c2ccco2)cc1	.	2%	-15	0%	12%	0%
CCc1cccc(NC(c2nnc(-c3ccccc3)o2)c2ccc(F)cc2Cl)c1 (configuration not stated)	-1%	.	.	.	.	.
Cc1ccc2[nH]c(=O)c(CN(Cc3ccccc3)Cc3nnnn3Cc3ccccc3)cc2c1	?	.	14	.	.	.
O=C(OCC(=O)N(Cc1ccccc1)Cc1ccccc1)c1ccccc1NCCO	.	-4%	6	?	-1%	-1%
Cc1ccc(CNc2nc3ccccc3n2C)cc1	0%	4µM*	6	-8%	.	0%
COc1ccc([C@H]2CC(=O)C=C(c3cc(Cl)ccc3OC)C2)cc1	-2%	?	-19	?	-13%	-1%
CCOC(=O)CNC(=O)Nc1nnc(-c2ccc(OCC)cc2)o1	6.3µM*	-5%	8	-3%	2%	0%
CCc1nc2c(c(SC)nn2-c2ccccc2)c(N)c1C(=O)OC	32µM*	-4%	-18	0%	-1%	0%
CCOc1ccc2[nH]c(C)c(CN(C)C)c(=O)c2c1	16µM*	4%	6	-1%	0%	0%
CC(Oc1cccnc1[N+](=O)[O-])C(=O)Nc1cccc(Cl)c1 (configuration not stated)	0%	-5%	-87*	11%	6%	0%
CCOc1cccc(N)c1	-1%	-7%	33	4%	3%	16µM*
CN1CCCCc2c1nc1c(c2N)CCCC1	25µM*	0%	8	0%	-5%	0%
Clc1ccccc1Cn1c(/C=C/c2ccco2)nc2ccccc21	28µM*	-6%	-8	-5%	26%	11%
Cc1ccc2c(c1)N(C(=O)N1CCC(C(=O)NCc3cccc(Br)c3)CC1)CCO2	1%	.	.	.	.	.
CC1CCCCC1NC(=O)CN1CCN(S(=O)(=O)c2ccc(Br)s2)CC1 (configuration not stated)	14µM*	2%	1	28%	-5%	0%
O=C(CSc1nnc(-c2ccccc2Cl)o1)Nc1ccccn1	1%	10µM*	-17	-6%	-4%	0%
O=C(Nc1ccccc1)Nc1cccc2ccccc12	.	3%	-1	-6%	10%	0%
COC(=O)c1ccccc1NC(=O)Nc1ccc(C)cn1	.	-5%	7	-3%	10%	0%
O=C(COc1ccc(Br)cc1)Nc1ccc(-c2nnc(-c3ccco3)o2)cc1	10µM*	1%	15	-6%	?	-2%
O=S1(=O)C2CC3C=CC2(O3)C(O)C(Cc2ccccc2)N1Cc1cccc(C(F)(F)F)c1 (configuration not stated)	.	.	-3	.	.	.
COc1ccc(-c2nc(-c3ccccc3)nc(Cl)c2C#N)cc1	32µM*	.	3	-4%	0%	5%
SMILES	ClpP mod	uPA generation	Giardia kill	Mito fusion act	p53 reactivator	B2AR arrestin
CCCCc1ccc(NC(=O)COc2cccc3c(=O)n(C)ccc23)cc1	-12%	.	.	.	.	.
Cc1ccn2cc(-c3ccc(Br)cc3)nc2c1	3%	2.8µM*	?	1%	3%	-1%
N#Cc1ccc(C(=O)Nc2ccc(Cl)c(-c3nc4cc(Cl)ccc4o3)c2)c(F)c1	-5%	.	.	.	.	.
COc1ccc2[nH]c3c(NCc4ccco4)ncnc3c2c1	16µM*!	.	-3	-8%	?	0%
O=C(CC1N=C2c3ccccc3N=C(SCc3ccccc3Cl)N2C1=O)NC1CCCCC1 (configuration not stated)	-4%	.	.	.	.	.
CCOC(=O)CCn1c(=O)c2cccn2c2cccnc21	4%	.	.	.	.	.
CCOc1ccccc1NC(=O)CSC1=Nc2ccccc2C2=NC(CC(=O)NC3CCCCC3)C(=O)N12 (configuration not stated)	-2%	.	.	.	.	.
CCCc1cc(=O)[nH]c(Nc2cc(Cl)cc(Cl)c2)n1	-8%	.	.	.	.	.
Cc1ccc(C)c(Nc2cc(C)nc(-c3ccccc3O)n2)c1	-13%	7.1µM*	-13	?	8%	0%
O=C(CSc1nc2c(c(=O)[nH]1)CCC2)Nc1cccc(O)c1	0%	.	.	.	.	.
Fc1ccc(-c2nc(-c3cccs3)[nH]c2-c2ccc(F)cc2)cc1	?	-7%	-2	2%	1%	12%
COc1ccc(CC(=O)OCC(=O)NCc2ccco2)cc1	.	-2%	14	-3%	-2%	0%
N#CC(=Cc1ccccn1)c1nc(-c2ccc(Cl)cc2)cs1	25µM*	.	.	.	.	.
COc1cc(OC)c(NC(=O)Cn2cnc3sc(C)c(S(=O)(=O)N4CCC(C)CC4)c3c2=O)cc1Cl	-1%	.	.	.	.	.
CCN1C(=O)c2ccccc2S(=O)c2ccc(C(=O)N3CCN(c4cccc(Cl)c4)CC3)cc21 (configuration not stated)	-2%	.	.	.	.	.
CCN1CCN(CCNC(=O)CSCc2nc(-c3ccc(OC)c(OC)c3)oc2C)CC1	-23%	3%	-4	-2%	0%	1%
C=CCNc1ncnc2c1[nH]c1ccc(C)cc12	16µM*	?	2	-10%	?	0%
CCOC(=O)c1ccc(COC(=O)CCc2nc3ccccc3[nH]c2=O)o1	32µM*	6%	-2	1%	2%	-1%
COc1cccc(-c2nc(SCC(=O)NC3CCCC3)c(-c3ccc(F)cc3)[nH]2)c1	35µM*	.	.	.	.	.

Screens: PubChem, National Center for Advancing Translational Sciences (NCATS)
